Activity calls are given as the source filed them. How the calls were made is not given here.
The molecules below were run against Pantothenate synthetase (Mycobacterium tuberculosis (strain ATCC 25618 / H37Rv)) (UniProt P9WIL5) (assay: Recombinant Mtb pantothenate synthetase (PanC) inhibitors, coupled enzyme, confirmatory (AID 375;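 further: 0% = full reaction with vehicle and 100% = no enzyme background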)). Conditions: coupled enzyme assay; at 10 µM, active compounds read high.
Chain of Pantothenate synthetase (Mycobacterium tuberculosis (strain ATCC 25618 / H37Rv)) (P9WIL5 whole entry, looked up): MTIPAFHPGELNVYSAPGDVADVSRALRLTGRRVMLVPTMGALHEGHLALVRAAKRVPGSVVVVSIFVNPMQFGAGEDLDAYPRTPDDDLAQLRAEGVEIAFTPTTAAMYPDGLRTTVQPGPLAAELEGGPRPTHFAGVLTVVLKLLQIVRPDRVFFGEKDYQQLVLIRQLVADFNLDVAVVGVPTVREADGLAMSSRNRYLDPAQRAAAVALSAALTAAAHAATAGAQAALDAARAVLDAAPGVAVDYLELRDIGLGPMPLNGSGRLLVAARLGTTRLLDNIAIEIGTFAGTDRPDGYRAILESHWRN
For `COc1ccc(OC)c(NC(=O)C2C3CC4OC(=O)C2C4C3)c1` (configuration not stated), the inhibition was 0% (inactive). With `O=C(OCCN=C1NS(=O)(=O)c2ccccc21)C1CC(=O)N(c2ccc(Cl)cc2)C1` (configuration not stated) the inhibition was 0% (inactive). In the case of `CC(=O)N1CCN(c2ccc(NC(=O)c3ccc(C(C)(C)C)cc3)cc2)CC1`, the inhibition is reported as 0% (inactive). For `CCOC(=O)c1c(C)[nH]c(C)c1C(=O)COc1ccc(NC(=O)c2ccco2)cc1`, the inhibition was 1% (inactive). With `Cn1c(Cc2csc(N)n2)nnc1SCC(=O)NC1CCCCC1` the inhibition was 4% (inactive). `CN(C)CCOC(C)(c1ccccc1)c1ccccn1` (configuration not stated) was tested, and the inhibition was 0% (inactive). In the case of `Cc1ccc(C(=O)OCC(=O)c2ccc(Cl)s2)s1`, the inhibition is reported as 4% (inactive).

Source: PubChem BioAssay
